“And” between values parts separate entries of the source, which are not always exact repeats. Equal values may be shown once. The panel holds about 79,000 compounds, 15% with a hit somewhere; the sample as a whole holds those more often. Some structures have more than one record in an assay (separate samples or runs), and their calls can disagree. The source made the active and inactive calls. Rule as the data show it: active = growth inhibition above about 70%; inactive = the rest.
Test: NCI Yeast Anticancer Drug Screen. Data for the bub3 strain (AID 167)
Details: S. cerevisiae bub3 mutant strain, stronger effect = higher value
Method: Growth inhibition of yeast strains with defined genetic alterations is measured as a screen for potential anti-cancer activity. Selected strains with alterations in DNA damage repair or cell cycle control were exposed to compounds and growth inhibition was measured relative to vehicle treated controls. The strain used in this assay is bub3

[1] = at 5.0 µM (retest, dose inferred, filed as 0.5)
[2] = at 50.0 µM (retest, dose inferred, filed as 5.0)

| SMILES | growth inhibition [1] | growth inhibition [2] | growth inhibition (at 50.0 µM) |
| --- | --- | --- | --- |
| CCOc1ccc(N/N=C(\CCC(=O)O)C(=O)O)cc1 | -15% (inactive) | -45% (inactive) | 86.7% (active) |
| CCOC(=O)[C@H]1Nc2ccc([N+](=O)[O-])cc2C2c3ccccc3CC21 (some centres not stated) | 6% (inactive) | 89% (active) | 88.2% (active) |
| O=[N+]([O-])c1ccc2ccccc2c1O | -3% (inactive) | 93% (active) | 95.5% (active) |
| O=C1/C(=C/c2ccc(Cl)cc2)CNC/C1=C\c1ccc(Cl)cc1 | 90% (active) and 46% (inactive) | 85% (active) and 95% (active) | 79.9% (active) and 85.3% (active) |
| CC(C)C1=CC23CCC4C(C)(C(=O)O)CCCC4(C)C2CC1C1C(=O)OC(=O)C13 (configuration not stated) | 90% (active) | 99% (active) | 99% (active) and 99.5% (active) |
| CCOC(=O)C(Cc1ccccc1[N+](=O)[O-])C(=O)OCC | 30% (inactive) | 3% (inactive) | 44.6% (inactive) |
| COc1cccc2c1C(=O)c1c(O)c3c(c(O)c1C2=O)C[C@@](O)(C(C)=O)C[C@@H]3OC1CC(N)C(O)C(C)O1 (some centres not stated) | 7% (inactive) | 93% (active) |  |
| C[n+]1c2cc(N)ccc2cc2ccc(N)cc21 | -1% (inactive) and -18% (inactive) | 99% (active) and 88% (active) | 86.5% (active) and 81.6% (active) |
| NC1=C(Cl)C(=O)c2ccccc2C1=O | 16% (inactive) and 7% (inactive) | 97% (active) and 98% (active) | 84.3% (active) and 95.5% (active) |
| C=CCNC(=O)c1ccccc1SC(C)=O | 52% (inactive) | 99% (active) | 89.2% (active) |
| Fc1ccc(NC(=S)SCc2ccc3c(c2)OCO3)cc1 | -8% (inactive) | 97% (active) | 98.9% (active) |
| COc1ccc(-c2c(C#N)c(-c3ccc(C)cc3)n(NS(=O)(=O)c3ccccc3)c(=O)c2C#N)cc1 | 47% (inactive) | 56% (inactive) | 39.6% (inactive) |
| O=C1c2ccccc2C(=O)c2c(O)c(O)cc(O)c21 | 98% (active) | 97% (active) | 86.1% (active) and -9.1% (inactive) |
| C=CCCC(=O)O | 4% (inactive) | 1% (inactive) | 64.5% (inactive) and 9.55% (inactive) |
| COC1OCC(O)C(O)C1O (configuration not stated) |  |  | -0.95% (inactive) [middle of 4 runs] |

— PubChem BioAssay (NCI)
